From PubChem BioAssay (NCI) come the findings set out here.

“And” between values parts separate entries of the source, which are not always exact repeats. Identical values can stand only once. About 79,000 compounds went through this panel and 15% of them were active in at least one assay; those are over-represented in the sample as a whole. More than one record can exist for a structure, and the calls need not agree. The source made the active and inactive calls. Rule as the data show it: active = growth inhibition above about 70%; inactive = the rest.

A short description of this assay: NCI Yeast Anticancer Drug Screen. Data for the mlh1 strain (AID 171).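 Also: 0% = growth of vehicle-treated control cultures of the same strain.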 The settings on record: S. cerevisiae mlh1 strain growth inhibition, stronger effect = higher value. As for the experimental part: Growth inhibition of yeast strains with defined genetic alterations is measured as a screen for potential anti-cancer activity. Selected strains with alterations in DNA damage repair or cell cycle control were exposed to compounds and growth inhibition was measured relative to vehicle treated controls. The strain used in this assay is mlh1

Take `Cn1cnc(N)c1C(=N)[Se]`: the growth inhibition runs as follows: (at 1.2 µM) 2% (inactive); (at 3.7 µM) -3% (inactive); (at 11.0 µM) 28% (inactive); (at 33.0 µM) 60% (inactive); (at 100.0 µM) 89% (active).

As to `Nc1nc(N)c(-c2ccc(Cl)c(Cl)c2)c(CP(Cl)(Cl)(Cl)Br)n1`, the growth inhibition (at 1.2 µM) is -8% (inactive); the growth inhibition (at 3.7 µM) was -2% (inactive); the growth inhibition (at 11.0 µM) was 7% (inactive); the growth inhibition (at 33.0 µM) is 48% (inactive); the growth inhibition (at 100.0 µM) is 88% (active).

With `CCCCCNC(=O)c1c(O)[nH]c(=S)[nH]c1=O`, the growth inhibition is 13% (inactive) (at 1.2 µM); 46% (inactive) (at 3.7 µM); 90% (active) (at 11.0 µM); 96% (active) (at 33.0 µM); 96% (active) (at 100.0 µM).

As for `O=C1NC(=S)NC(=O)C1=Cc1ccc([N+](=O)[O-])o1`, the growth inhibition by setting is: (at 1.2 µM) 15% (inactive); (at 3.7 µM) 33% (inactive); (at 11.0 µM) 21% (inactive); (at 33.0 µM) 41% (inactive); (at 100.0 µM) 81% (active).

Turning to `COc1ccc([N+]2=NC(c3ccc([N+](=O)[O-])cc3)=NN(c3ccccc3)C2)cc1`, the growth inhibition reads like this: (at 1.2 µM) 0% (inactive); (at 3.7 µM) -2% (inactive) and -3% (inactive); (at 11.0 µM) -1% (inactive) and -3% (inactive); (at 33.0 µM) 14% (inactive) and 16% (inactive); (at 100.0 µM) 92% (active) and 59% (inactive).

Consider `O=C1C=C(CN(CCCl)CCCl)C(=O)C=C1CN(CCCl)CCCl`, for which the growth inhibition by setting is: (at 1.2 µM) -1% (inactive); (at 3.7 µM) -1% (inactive); (at 11.0 µM) -1% (inactive); (at 33.0 µM) 2% (inactive); (at 100.0 µM) 6% (inactive).

`Cc1ccc2nc3sc(=O)sc3nc2c1`: the growth inhibition was 27% (inactive) (at 1.2 µM); 50% (inactive) (at 3.7 µM); 98% (active) (at 11.0 µM); 98% (active) (at 33.0 µM); 95% (active) (at 100.0 µM).

Regarding `CN(C)CCC(C(=O)C(Br)Br)(c1ccccc1)c1ccccc1`, the growth inhibition reads like this: (at 1.2 µM) 2% (inactive); (at 3.7 µM) 1% (inactive); (at 11.0 µM) 61% (inactive); (at 33.0 µM) 99% (active); (at 100.0 µM) 100% (active).
